From PubChem BioAssay
Hits are enriched below; roughly 18% of the tested compounds scored in any of these assays.
TDP1 cell noCPT: qHTS for Inhibitors of human tyrosyl-DNA phosphodiesterase 1 (TDP1): qHTS in cells in absence of CPT. DT40 Tdp1-/- hTDP1 cells, no CPT, ATP luminescence, 48 h. Potency, µM (titrated, usually from 46.2 µM), actives largely listed as inhibitors. 15% of 420,000 active. AID 686978, 2013; further: nearly all actives have a fitted effect of over 55% in size
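A cellular qHTS used chicken DT40 cells lacking endogenous Tdp1 but carrying stably transfected human TDP1. Compounds were applied without camptothecin, and cell growth kinetics were judged by ATP-dependent luminescence after ≥48 hr.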
LDHA block: qHTS assay for inhibitors of human lactate dehydrogenase; L-lactate dehydrogenase A chain (Homo sapiens), P00338; purified LDHA, NADH/diaphorase-resazurin fluorescence; stronger effect = lower value; activity change, % (values are at about 110 or 230 µM); 0.15% of 480,000 active; AID 1347041, 2019; in the data active means activity change below about -30%; inconclusive means mostly about -25% to -30%
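LDH5 2 nM; NADH 0.06 mM, pyruvate 0.2 mM; 200 mM Tris pH 7.4, EDTA, Tween-20; 5 min RT. Detection: diaphorase 0.133 mg/mL + resazurin 37 µM, fluorescence ex540/em590 at 0 and 20 min; normalized to enzyme-free and DMSO wells.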
DT40 TDP1 CPT: qHTS for Inhibitors of human tyrosyl-DNA phosphodiesterase 1 (TDP1): qHTS in cells in presence of CPT | chicken DT40 Tdp1-/-;hTDP1 cells + 20 nM CPT, ATP luminescence, 48 h | Potency, µM (doses to about 46.2 µM), actives largely listed as inhibitors | 12% of 420,000 active; further: nearly all actives have a fitted effect of over 55% in size
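Chicken DT40 Tdp1-/- cells complemented with human TDP1, 400 cells/well, exposed to compounds plus 20 nM camptothecin for at least 48 h at 37 C; viability read as ATP content by CellTiter-Glo luminescence.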
IL1B secr inh: qHTS for Inhibitors of Inflammasome Signaling: IL-1-beta AlphaLISA Primary Screen; 4.7% of 360,000 active; THP-1 LPS/ATP IL-1B secretion, AlphaLISA, 16 h; stronger effect = lower value; activity change, % at 57.5 µM; in the data active means activity change below about -50%; inconclusive means mostly about -30% to -49%
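THP-1 cells pretreated 1 hr with compounds (up to 57.5 uM final), then stimulated with LPS (250 ng/mL final) plus ATP (1.25 mM final); secreted IL-1B measured by AlphaLISA after 16 hr, decreased signal indicating inhibition.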
VP16 counter: VP16 counterscreen qHTS for inhibitors of ROR gamma transcriptional activity; 3.5% of 310,000 active; AID 2546, 2010; Drosophila S2 Gal4-VP16 UAS-luciferase, luminescence, 20 h; Potency, µM (doses to about 53.6 µM), actives largely listed as inhibitors;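 further: Gal4-VP16 expression switched on by copper sulfate through the metallothionein promoter; nearly all actives have a fitted effect of over 50% in size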
RORgamma inh: qHTS for inhibitors of ROR gamma transcriptional activity. Nuclear receptor ROR-gamma (Mus musculus), P51450. Drosophila S2 Gal4-RORgamma UAS-luciferase reporter, 20 h. Potency, µM (series often up to 53.6 µM), hits mostly inhibitors. 5.4% of 310,000 active; further: nearly all actives have a fitted effect of over 60% in size
Target sequence (P51450 whole entry, looked up, the tested form may be a part): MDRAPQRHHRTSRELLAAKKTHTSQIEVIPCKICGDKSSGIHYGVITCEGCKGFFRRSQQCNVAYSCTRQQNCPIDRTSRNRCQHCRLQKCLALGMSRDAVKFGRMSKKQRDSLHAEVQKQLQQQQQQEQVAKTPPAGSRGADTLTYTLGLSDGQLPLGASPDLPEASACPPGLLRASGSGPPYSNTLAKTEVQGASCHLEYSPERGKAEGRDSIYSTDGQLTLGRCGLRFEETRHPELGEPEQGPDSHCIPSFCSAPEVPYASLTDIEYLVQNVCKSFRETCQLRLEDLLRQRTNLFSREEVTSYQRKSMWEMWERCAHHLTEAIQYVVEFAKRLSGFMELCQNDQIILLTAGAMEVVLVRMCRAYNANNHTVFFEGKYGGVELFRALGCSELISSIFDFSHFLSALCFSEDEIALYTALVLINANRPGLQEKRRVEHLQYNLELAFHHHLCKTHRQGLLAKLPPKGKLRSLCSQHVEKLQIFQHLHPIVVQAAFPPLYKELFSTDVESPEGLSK
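Luminescence from a UAS-regulated Photinus luciferase reporter in stably transfected Drosophila Schneider cells is measured; decreased signal marks ROR gamma inhibition. Fusion expression is induced by 700 uM copper sulfate for 20 hr.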
Of the large screens only hits and unclear results are named; the others gave an inactive call. Unless noted, the call rests on the fitted dose curve; in most records, active means well fitted curve in the direction sought with a large enough effect; inconclusive means small, poorly fitted or top-dose-only effect, or another doubt; inactive means no such curve, though single readings can be large; an effect the other way counts as inactive or inconclusive.

CCOc1ccc(-c2nc(N)ncc2Oc2ccccc2OCC)c(O)c1	none (no result: TDP1 cell noCPT, DT40 TDP1 CPT, IL1B secr inh, VP16 counter, RORgamma inh)
Cc1ccc(NC(=O)C2CCCN(S(=O)(=O)c3ccc(F)cc3)C2)cc1 (stereo not drawn)	TDP1 cell noCPT 16µM, DT40 TDP1 CPT 23µM (no result: IL1B secr inh, VP16 counter, RORgamma inh)
COc1cccc(C(=O)c2sc(Nc3cc(C)cc(C)c3)nc2N)c1	none (no result: TDP1 cell noCPT, DT40 TDP1 CPT, IL1B secr inh, VP16 counter, RORgamma inh)
O=C(O)c1cc2c(ncc3c(=O)n(-c4ccccc4)[nH]c32)s1	LDHA block -35, DT40 TDP1 CPT inconclusive (no result: VP16 counter, RORgamma inh)
Cc1ccc(C2=NN(C(=O)CSc3nnnn3C)C(c3ccco3)C2)cc1 (stereo not drawn)	TDP1 cell noCPT inconclusive, DT40 TDP1 CPT 13µM, IL1B secr inh inconclusive (no result: VP16 counter, RORgamma inh)
COC(=O)c1cc(N=Nc2sc(N)nc2C)cc(C(=O)OC)c1	TDP1 cell noCPT 13µM, DT40 TDP1 CPT inconclusive
S=C(NCc1cccs1)Nc1cc(Cl)cc(Cl)c1	TDP1 cell noCPT inconclusive, DT40 TDP1 CPT inconclusive, IL1B secr inh -83, VP16 counter inconclusive, RORgamma inh 13µM
Cc1cc(S(=O)(=O)Nc2cc3c(cc2N2CCOCC2)n(C)c(=O)n3C)ccc1F	TDP1 cell noCPT 9.2µM, DT40 TDP1 CPT 23µM (no result: IL1B secr inh, VP16 counter, RORgamma inh)
Cc1cc(=O)[nH]c2nc(N)ccc12	none (no result: IL1B secr inh, VP16 counter, RORgamma inh)
COc1ccc(C(C)(O)c2nc(-c3ccncc3)cs2)cc1 (stereo not drawn)	TDP1 cell noCPT 5.8µM, DT40 TDP1 CPT 5.8µM (no result: VP16 counter, RORgamma inh)
CCCCN(C=O)c1c(CC)nc2ccc(C(=O)NCCc3c[nH]c4ccccc34)cn12	TDP1 cell noCPT inconclusive, DT40 TDP1 CPT inconclusive (no result: VP16 counter, RORgamma inh)
O=C(CSc1ccc(-c2nc3ccccc3[nH]2)cn1)Nc1ccc(S(=O)(=O)N2CCCC2)cc1	TDP1 cell noCPT 13µM, DT40 TDP1 CPT inconclusive
CCOC(=O)c1ccc(NC(=O)CSc2nnc(CCc3ccc(C)o3)n2-c2ccccc2)cc1	TDP1 cell noCPT inconclusive, DT40 TDP1 CPT inconclusive, IL1B secr inh inconclusive, VP16 counter 14.1µM, RORgamma inh inconclusive
Cc1ccc(O)c(N)c1	TDP1 cell noCPT 23µM, DT40 TDP1 CPT inconclusive, VP16 counter inconclusive, RORgamma inh inconclusive
O=C1CNC(=S)N1c1nc(-c2ccccc2)cs1	VP16 counter inconclusive, RORgamma inh 3.16µM
NC(N)=N/N=C/C(Cl)=C/c1ccccc1	none (no result: TDP1 cell noCPT, DT40 TDP1 CPT, IL1B secr inh, VP16 counter, RORgamma inh)
COc1ccc(-c2noc(CSc3nc4ccccc4o3)n2)cc1OC	none (no result: TDP1 cell noCPT, DT40 TDP1 CPT, IL1B secr inh, VP16 counter, RORgamma inh)
CCN(CC)C(=O)CSc1nc2c(sc(=S)n2CC)c(=O)n1-c1ccccc1	none
CCS(=O)(=O)Nc1ccc(C2=NN(C(=O)c3ccco3)C(c3ccc(C)cc3)C2)cc1 (stereo not drawn)	TDP1 cell noCPT 20µM, DT40 TDP1 CPT inconclusive, VP16 counter 17.8µM
CC(C)C(=O)/C(C#N)=C\c1cc2ccccc2nc1N1CCOCC1	none (no result: TDP1 cell noCPT, DT40 TDP1 CPT, IL1B secr inh, VP16 counter, RORgamma inh)
CN1CCN(NC(=S)NCCc2ccccc2)CC1	none (no result: TDP1 cell noCPT, DT40 TDP1 CPT, IL1B secr inh, VP16 counter, RORgamma inh)
CCOC(=O)c1oc2cc(OC(=O)CC)ccc2c(=O)c1-c1nc2ccccc2s1	none (no result: TDP1 cell noCPT, DT40 TDP1 CPT, IL1B secr inh, VP16 counter, RORgamma inh)
O=C1C(=O)c2ccccc2C(O)=C1c1ccccc1F	TDP1 cell noCPT inconclusive, VP16 counter 1.3µM
Cc1ccc(Cl)cc1N1CCN(C(=O)C2CCN(Cc3nc(-c4cccc(Cl)c4)oc3C)CC2)CC1	TDP1 cell noCPT 14.6µM, DT40 TDP1 CPT inconclusive (no result: IL1B secr inh, VP16 counter, RORgamma inh)
CCCCn1c(=O)[nH]c(=O)c2c1nc(-c1ccc(OC)c(C)c1)n2C	none (no result: TDP1 cell noCPT, DT40 TDP1 CPT, IL1B secr inh, VP16 counter, RORgamma inh)
Cc1ccc(Nc2cc(-c3ccccc3)nc3ncnn23)cc1	TDP1 cell noCPT inconclusive, DT40 TDP1 CPT inconclusive, IL1B secr inh -56, VP16 counter inconclusive, RORgamma inh 11µM
CCCc1c(C(=O)OCC)nnc2c(-c3ccc(F)cc3)c(C)nn12	none (no result: TDP1 cell noCPT, DT40 TDP1 CPT, IL1B secr inh, VP16 counter, RORgamma inh)
Cc1cccc(CCN2C(N(C)C)=NC[C@@H]2CC(C)C)c1	TDP1 cell noCPT inconclusive, DT40 TDP1 CPT inconclusive (no result: VP16 counter, RORgamma inh)
CC(=O)c1ccc(NC(=O)CSc2cn(CC(=O)N3CCCCCC3)c3ccccc23)cc1	TDP1 cell noCPT inconclusive, DT40 TDP1 CPT inconclusive (no result: IL1B secr inh, VP16 counter, RORgamma inh)
CCCCCOc1ccc(/C=C2\CCc3ccccc3C2=O)cc1	none (no result: TDP1 cell noCPT, DT40 TDP1 CPT, IL1B secr inh, VP16 counter, RORgamma inh)
Cc1ccc(S(=O)(=O)Cc2ccc(C(=O)N3CCCCC3C)cc2)cc1 (stereo not drawn)	none
O=C(c1ccco1)N1CCN(C(=O)c2cnn3c(C(F)(F)F)cc(-c4cccs4)nc23)CC1	TDP1 cell noCPT inconclusive
